This note sets out measurements from PubChem BioAssay (Tox21).

Assay [1] in a line: Nuclear factor erythroid 2-related factor 2/antioxidant responsive element (Nrf2/ARE) small molecule agonists: qHTS cell viability counter screen in human keratinocytes (AID 1919968; active means well fitted curve in the direction sought with a large enough effect in the repeat runs; an effect the other way counts as inactive or inconclusive; further: nearly all actives have a fitted effect of over 55% in size). Summed up: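 Cells of the KeratinoSens line were plated at 1,500 per well and left for 5 h before compound transfer from DMSO stocks. After a 23 h incubation (37 C, 5% CO2), CellTiter-Fluor was added. Signal was taken as fluorescence intensity 1 h later.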
(In qHTS, concentration-response curves come from the screen itself.)

Assay [2] is described as follows: Nuclear factor erythroid 2-related factor 2/antioxidant responsive element (Nrf2/ARE) small molecule agonists: luciferase reporter gene qHTS assay in human keratinocytes (AID 1919969). Further: nearly all actives have a fitted effect of over 35% in size. Further: potency means the concentration at half of the fitted maximal effect.
Assay [3] addresses Gonadotropin-releasing hormone receptor (Homo sapiens) (UniProt P30968). Put plainly: Human gonadotropin-releasing hormone receptor (GnRHR) small molecule agonists, calcium flux assay in GnRHR-HEK293 cells (AID 1920063). Further: nearly all actives have a fitted effect of over 35% in size. The method in brief: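 Compounds dissolved in DMSO are pin-transferred onto dye-loaded GnRHR-HEK293 cells, which were seeded 18 h before at 37 C/5% CO2. Calcium signal is read as fluorescence intensity at 1 s intervals for 3 min.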
A general note: Calcium flux is commonly read through the fluorescence of an indicator in the cells.

The target of assay [4] is KiSS-1 receptor (Homo sapiens) (UniProt Q969F8). As to the kind of experiment: Human kisspeptin (KISS1R) small molecule agonists, calcium flux assay in KISS1R-HEK293 cells (AID 1920064; active means well fitted curve in the direction sought with a large enough effect in the repeat runs; an effect the other way counts as inactive or inconclusive). Summed up: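 Cell line: HEK293, stable human KISS1R. Dye loading 1 h at 37 C after 18 h culture. Read: kinetic fluorescence, 480/540 nm, 3 min at 1 s intervals.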
Chain of KiSS-1 receptor (Homo sapiens) (Q969F8 whole entry, looked up): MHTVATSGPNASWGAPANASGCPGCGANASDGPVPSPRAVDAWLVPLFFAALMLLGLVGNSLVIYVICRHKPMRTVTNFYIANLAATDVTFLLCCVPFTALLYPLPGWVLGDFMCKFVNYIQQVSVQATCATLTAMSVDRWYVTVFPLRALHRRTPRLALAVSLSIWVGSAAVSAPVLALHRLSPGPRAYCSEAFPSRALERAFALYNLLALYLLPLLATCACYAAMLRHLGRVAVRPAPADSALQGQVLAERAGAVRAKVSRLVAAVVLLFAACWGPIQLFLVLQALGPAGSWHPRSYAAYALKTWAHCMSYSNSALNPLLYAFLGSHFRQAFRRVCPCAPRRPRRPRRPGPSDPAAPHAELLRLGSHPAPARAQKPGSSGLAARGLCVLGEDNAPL
A short description of assay [5]: G protein-coupled receptor (GPCR) small molecule agonists, calcium flux assay: HEK293 wild type cell line counter screen (AID 1920065). The method in brief: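 Tox21 10K compounds, 15 concentrations each in triplicate, pin-transferred in DMSO onto dye-loaded cells; kinetic read at 480/540 nm for 3 min, 1 s intervals.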
A short description of assay [6]: p53 small molecule agonists, cell-based qHTS assay with human liver microsomes (AID 1963577).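 Further: p53 response element beta-lactamase reporter cells with liver microsomes plus NADPH.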 Summed up: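 With metabolic activation: human liver microsomes (0.5 mg/mL final) plus NADPH (0.5 mg/mL final) added alongside compounds to p53RE-bla cells; 16 h 37 C exposure; beta-lactamase read by LiveBLAzer fluorescence.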
Assay [7] in a line: p53 small molecule agonists, cell-based qHTS assay with rat liver microsomes (AID 1963578). Summed up:
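Metabolic activation by rat liver microsomes and NADPH, each 0.5 mg/mL final, added right after compounds to p53RE-bla reporter cells (4,000/well, plated 5 h earlier). 16 h at 37 C, then LiveBLAzer substrate for 2 h at room temperature in the dark; fluorescence read-out.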

Assay [8] can be described thus: p53 small molecule agonists, cell-based qHTS assay with rat liver microsomes: qHTS cell viability counter screen (AID 1963580). Further: nearly all actives have a fitted effect of over 45% in size. The method in brief:
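Counter screen for cytotoxicity under metabolic activation: rat liver microsomes and NADPH, 0.5 mg/mL final each, added with compounds to p53RE-bla HCT-116 cells; 16 h at 37 C, then ATP luminescence read.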

A short description of assay [9]: p53 small molecule agonists, cell-based qHTS assay: qHTS cell viability counter screen (AID 1963581). Further: nearly all actives have a fitted effect of over 45% in size. The method in brief: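 ATP content measured by luminescence in HCT-116 p53RE-bla cells treated 16 h at 37 C, same wells as the reporter screen.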
A short description of assay [10]: p53 small molecule agonists, cell-based qHTS assay (AID 1963582; active means well fitted activation curve with a large enough effect in the signal ratio in the repeat runs, not every such curve was filed as active; the % refers to the signal ratio). The method in brief:
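16 h compound exposure (37 C) of p53 response element–bla cells, preceded by 5 h recovery at 37 C/5% CO2; read-out via LiveBLAzer B/G FRET substrate, 2 h RT, fluorescence intensity.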

Assay [11] addresses 5-hydroxytryptamine receptor 2A (Homo sapiens) (UniProt P28223). As to the kind of experiment: 5-hydroxytryptamine receptor 2A (HTR2A) small molecule antagonists, cell-based qHTS assay (AID 1963586). Further: nearly all actives have a fitted effect of over 45% in size. Summed up:
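CHO cells stably expressing human HTR2A were plated for 18 h at 37 C, then loaded with calcium dye for 1 h. Compounds were preincubated 5 min at room temperature before DOI (4 nM solution) was added. Kinetic fluorescence was read for 3 min.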

Assay [12] shares this target. As to the kind of experiment: 5-hydroxytryptamine receptor 2A (HTR2A) small molecule agonists, cell-based qHTS assay (AID 1963587). Further: nearly all actives have a fitted effect of over 30% in size. Summed up:
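HTR2A-CHO cells, plated 18 h at 37 C/5% CO2, dye-loaded 1 h at 37 C; compounds in DMSO added by pin tool (agonist mode). Intracellular calcium flux read as kinetic fluorescence on FDSS over 2 min at 1 s intervals.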

For assay [13], the target named is Muscarinic acetylcholine receptor M1 (Homo sapiens) (UniProt P11229). As to the kind of experiment: Cholinergic receptor muscarinic 1 (CHRM1) small molecule antagonists, cell-based qHTS assay (AID 1963588). Further: nearly all actives have a fitted effect of over 40% in size. Summed up: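 Compounds were tested at 15 concentrations in three independent runs. Dye-loaded CHRM1-CHO cells were exposed 5 min at room temperature before stimulation by acetylcholine added at 50nM. Intracellular calcium was read kinetically on FDSS for 3 min.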
Chain of Muscarinic acetylcholine receptor M1 (Homo sapiens) (P11229 whole entry, looked up): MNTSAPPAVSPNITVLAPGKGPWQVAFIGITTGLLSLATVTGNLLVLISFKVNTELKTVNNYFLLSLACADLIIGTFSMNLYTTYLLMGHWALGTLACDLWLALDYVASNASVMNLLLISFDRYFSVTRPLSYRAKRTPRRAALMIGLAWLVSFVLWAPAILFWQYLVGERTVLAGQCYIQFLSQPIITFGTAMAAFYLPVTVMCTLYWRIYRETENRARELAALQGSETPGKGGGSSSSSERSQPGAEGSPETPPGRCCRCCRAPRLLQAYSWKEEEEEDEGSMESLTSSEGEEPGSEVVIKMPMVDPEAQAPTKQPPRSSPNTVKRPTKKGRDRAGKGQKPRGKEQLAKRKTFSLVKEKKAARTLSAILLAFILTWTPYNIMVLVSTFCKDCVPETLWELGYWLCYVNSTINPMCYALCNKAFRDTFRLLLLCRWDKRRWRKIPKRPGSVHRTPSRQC

Assay [14] has the same target. As to the kind of experiment: Cholinergic receptor muscarinic 1 (CHRM1) small molecule agonists, cell-based qHTS assay (AID 1963589). Further: nearly all actives have a fitted effect of over 35% in size. Summed up:
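Homogeneous fluorescence calcium flux, agonist mode. Human M1-expressing CHO cells; compound dosed at 15 concentrations, three independent runs; signal sampled every 1 sec.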

A short description of assay [15]: cAMP Responsive Elements (CRE) small molecule agonists, cell-based qHTS assay (AID 1963590). The method in brief:
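HEK 293T cells stably bearing CRE-bla were plated at 2,000 cells per well and rested 18 h. Compounds, positive controls or DMSO were added for 3 h at 37 C. LiveBLAzer B/G substrate was then loaded for 2 h at room temperature.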

The nature of assay [16]: cAMP Responsive Elements (CRE) small molecule antagonists, cell-based qHTS assay (AID 1963591; active means well fitted inhibition curve with a large enough effect in the signal ratio in the repeat runs, not every such curve was filed as active; the % refers to the signal ratio). Summed up: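 First, CRE-bla HEK293T cells settled 18 h at 37 C. Next, compound and 0.25 uM final NKH477 were applied for 3 h. Last, LiveBLAzer B/G substrate was loaded for 2 h at room temperature.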
Assay [17] concerns the target Beta-2 adrenergic receptor (Homo sapiens) (UniProt P07550). Put plainly: Adrenergic beta2 receptor (ADRB2) small molecule antagonists, cell-based qHTS assay (AID 1963592). Further: series mostly up to about 92 µM; nearly all actives have a fitted effect of over 50% in size. The method in brief:
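Assay format: CHO-ADRB2 cells, 18-20hr seeding at 37C/5% CO2, then compound plus 1nM isoproterenol agonist mix for 0.5hr RT. Homogeneous time-resolved fluorescence cAMP detection after 1hr, expressed as 665/615 nm ratio.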

Assay [18] addresses D(2) dopamine receptor (Homo sapiens) (UniProt P14416). As to the kind of experiment: Dopamine D2 receptor (DRD2) small molecule agonists, cell-based qHTS assay (AID 1963594). Further: nearly all actives have a fitted effect of over 35% in size. Summed up:
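HEK293 cells stably expressing DRD2 were cultured 24 h at 37 C, then given Ro20-1724 (0.1 mM final) and compounds for 10 min at room temperature. NKH477 (200nM) was then added for 30 min. cAMP was read by HTRF.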

Assay [19] has the same target. Put plainly: Dopamine D2 receptor (DRD2) small molecule antagonists, cell-based qHTS assay (AID 1963595; active means well fitted inhibition curve with a large enough effect in the signal ratio in the repeat runs, with a control signal flat; the % refers to the signal ratio). The method in brief: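 HEK293 cells stably expressing DRD2 were preincubated with 0.1 mM Ro20-1724, then with compound for 10 min at room temperature. Cells were stimulated with 200 nM NKH477 plus 12 nM quinpirole for 30 min, and cAMP was read by HTRF.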
Assay [20] can be described thus: p53 small molecule agonists, cell-based qHTS assay with human liver microsomes: qHTS cell viability counter screen (AID 1963579). Further: nearly all actives have a fitted effect of over 45% in size. Summed up: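 Metabolic activation used human liver microsomes and NADPH, both 0.5 mg/mL final, over 16 hours at 37 C on p53RE-bla cells (4,000/well). Cytotoxicity measured by CellTiter-Glo luminescence, 30 min at room temperature.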

“And” between values parts separate entries of the source, which are not always exact repeats. Equal entries are not always repeated. Results filed as inconclusive are left out. The source made the active and inactive calls. Unless noted, the call rests on the fitted dose curve.

Chain of D(2) dopamine receptor (Homo sapiens) (P14416 whole entry, looked up): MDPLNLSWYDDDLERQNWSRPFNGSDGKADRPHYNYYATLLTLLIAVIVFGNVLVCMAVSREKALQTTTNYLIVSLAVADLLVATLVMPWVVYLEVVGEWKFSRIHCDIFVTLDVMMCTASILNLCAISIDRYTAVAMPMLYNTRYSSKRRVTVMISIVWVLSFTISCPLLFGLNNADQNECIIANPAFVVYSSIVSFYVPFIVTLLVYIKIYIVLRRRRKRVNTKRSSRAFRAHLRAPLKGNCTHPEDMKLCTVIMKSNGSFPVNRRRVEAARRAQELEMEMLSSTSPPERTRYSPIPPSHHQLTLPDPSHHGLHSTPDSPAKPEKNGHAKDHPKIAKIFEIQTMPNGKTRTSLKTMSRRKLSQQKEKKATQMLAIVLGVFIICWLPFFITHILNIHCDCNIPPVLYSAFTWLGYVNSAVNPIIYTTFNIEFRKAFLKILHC
Chain of 5-hydroxytryptamine receptor 2A (Homo sapiens) (P28223 whole entry, looked up): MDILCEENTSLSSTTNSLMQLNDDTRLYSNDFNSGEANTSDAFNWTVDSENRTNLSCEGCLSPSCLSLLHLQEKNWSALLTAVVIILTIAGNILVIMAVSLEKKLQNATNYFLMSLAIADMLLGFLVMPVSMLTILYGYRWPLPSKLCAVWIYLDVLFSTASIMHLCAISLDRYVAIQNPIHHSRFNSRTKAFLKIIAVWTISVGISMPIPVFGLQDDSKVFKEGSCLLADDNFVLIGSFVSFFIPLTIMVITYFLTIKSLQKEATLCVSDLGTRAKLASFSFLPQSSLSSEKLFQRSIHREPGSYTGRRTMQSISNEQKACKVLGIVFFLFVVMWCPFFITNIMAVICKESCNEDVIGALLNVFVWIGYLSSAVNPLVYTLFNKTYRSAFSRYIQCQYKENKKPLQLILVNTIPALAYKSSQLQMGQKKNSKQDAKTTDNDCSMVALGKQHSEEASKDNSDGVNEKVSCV
Chain of Beta-2 adrenergic receptor (Homo sapiens) (P07550 whole entry, looked up): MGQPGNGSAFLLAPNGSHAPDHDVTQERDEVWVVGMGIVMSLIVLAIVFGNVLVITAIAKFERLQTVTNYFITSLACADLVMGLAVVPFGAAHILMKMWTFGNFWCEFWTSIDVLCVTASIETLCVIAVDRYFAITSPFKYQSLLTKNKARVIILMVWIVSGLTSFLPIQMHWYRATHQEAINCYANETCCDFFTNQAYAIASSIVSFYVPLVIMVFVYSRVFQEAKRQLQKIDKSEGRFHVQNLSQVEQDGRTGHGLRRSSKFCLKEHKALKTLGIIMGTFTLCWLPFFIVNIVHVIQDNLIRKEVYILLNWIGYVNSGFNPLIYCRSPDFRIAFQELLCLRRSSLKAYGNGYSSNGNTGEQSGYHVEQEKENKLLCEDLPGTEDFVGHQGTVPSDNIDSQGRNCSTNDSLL
Chain of Gonadotropin-releasing hormone receptor (Homo sapiens) (P30968 whole entry, looked up): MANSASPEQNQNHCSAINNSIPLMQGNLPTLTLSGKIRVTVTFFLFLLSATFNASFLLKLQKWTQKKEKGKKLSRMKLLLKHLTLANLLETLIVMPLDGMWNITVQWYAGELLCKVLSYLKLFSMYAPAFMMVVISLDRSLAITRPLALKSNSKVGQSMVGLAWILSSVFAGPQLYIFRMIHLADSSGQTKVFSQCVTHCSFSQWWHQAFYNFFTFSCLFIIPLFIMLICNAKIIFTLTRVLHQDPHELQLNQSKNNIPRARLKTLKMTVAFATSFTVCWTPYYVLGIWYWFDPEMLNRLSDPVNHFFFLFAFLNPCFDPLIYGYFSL

As to `C[C@H]1O[C@H](OC2[C@@H](O)[C@@H](O)C(O)[C@H](O)[C@H]2O)[C@@H](N)C[C@@H]1N=C(N)C(=O)O` (stereo partly drawn), the Potency entry in assay [1], in [2], in assay [3], in [4], in [5] and in assay [6] was “inactive” in each case. Further, the Potency entry in assay [7], in assay [8], in assay [9], in assay [10], in [11] and in assay [12] was “inactive” throughout. Moreover, the Potency result in assay [13], in [14], in [15], in assay [16], in assay [17] and in [18] was “inactive” throughout. Further, the Potency result in assay [19] is “inactive”.

For the molecule `Cc1ccc2cc(C)ccc2c1`, the Potency entry in assay [1], in [2], in [3], in [4], in [5] and in [6] was “inactive” in each case. In addition, the Potency entry in assay [20], in [8], in [9], in assay [10], in assay [11] and in assay [12] was “inactive” each time. For the same molecule, the Potency entry in [13], in [14], in assay [15], in assay [16], in [17] and in assay [19] was “inactive” in each case.

As for `CC(=[OH+])/C=C(/C)[O-].CC(=[OH+])/C=C(\C)[O-].CC(=[OH+])/C=C(\C)[O-].[Fe]`, the Potency entry in assay [1], in assay [2], in assay [3], in assay [4], in [5] and in [6] was “inactive” in each case. Besides, the Potency entry in assay [7], in assay [8], in assay [9], in assay [10], in [11] and in assay [12] was “inactive” throughout. Further, the Potency entry in assay [13], in assay [14], in [15], in [16], in assay [17] and in assay [18] was “inactive” in each case. Further, the Potency entry in assay [19] is “inactive”.

Regarding `FC(Cl)(Cl)Cl`, the Potency result in [1], in assay [2], in assay [3], in assay [4], in assay [5] and in assay [6] was “inactive” each time. The Potency entry in assay [7], in assay [9], in assay [10], in assay [11], in [12] and in assay [13] was “inactive” in each case. Further, the Potency entry in assay [15], in [16], in [17], in assay [18] and in assay [19] was “inactive” each time.

With `c1ccc(-c2cccc(-c3ccccc3)c2)cc1`, the Potency entry in [1], in [3], in assay [4], in [5], in assay [6] and in assay [7] was “inactive” in each case. Moreover, the Potency result in assay [8], in assay [9], in assay [11], in [12], in assay [13] and in assay [14] was “inactive” in each case. In addition, the Potency result in [15], in assay [16], in assay [17], in [18] and in assay [19] was “inactive” throughout. Also, in assay [2], the Potency is 21.9 µM (active) and 27.3 µM (active).

Turning to `C=COCCCl`, the Potency entry in assay [1], in assay [2], in assay [3], in assay [4], in assay [5] and in [6] was “inactive” in each case. The Potency result in assay [7], in [8], in assay [9], in assay [10], in [11] and in assay [12] was “inactive” throughout. The Potency result in [13], in assay [14], in assay [15], in assay [16], in assay [17] and in assay [18] was “inactive” in each case.

For `c1ccc(CN2CCNCC2)cc1`, the Potency entry in assay [1], in [2], in [3], in assay [4], in [5] and in assay [6] was “inactive” throughout. For the same molecule, the Potency entry in assay [7], in [8], in assay [9], in assay [10], in [11] and in assay [12] was “inactive” in each case. For the same molecule, the Potency entry in [13], in [14], in assay [15], in assay [16], in [17] and in [18] was “inactive” throughout. In addition, the Potency result in assay [19] is “inactive”.
